From PubChem BioAssay (NCI)
This is part of a sample that, as a whole, favours compounds with a hit. Of some 83,000 tested, about 20% had one in any assay.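 Step 1: grow cells in 96-well plates. Step 2: add test compound at a single concentration. Step 3: incubate 48 h. Step 4: record percent growth.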 Unmarked numbers belong to inactive results. The source made the active and inactive calls. How the source made its calls: active means growth percent below 10; inactive means the rest.

How the values were obtained:
Test in all cases: NCI-60 one-dose screen, 48 h (100 = growth as untreated, 0 = no growth, -100 = all killed)
Conditions in all cases: 10 µM unless noted
T-47D breast = test system: T-47D breast
BT-549 breast = test system: BT-549 breast
MDA-MB-435 melanoma = test system: MDA-MB-435 melanoma
SW-620 colon = test system: SW-620 colon
MCF7 breast = test system: MCF7 breast
HCT-116 colon = test system: HCT-116 colon
HCC-2998 colon = test system: HCC-2998 colon
KM12 colon = test system: KM12 colon

SMILES	growth (T-47D breast)	growth (BT-549 breast)	growth (MDA-MB-435 melanoma)	growth (SW-620 colon)	growth (MCF7 breast)	growth (HCT-116 colon)	growth (HCC-2998 colon)	growth (KM12 colon)
Cc1cc2c(c(C)c1Cl)C(=O)/C(=C/c1ccc(O)c(O)c1)O2	90.5%	104%	106%	105%	89.4%	112%	112%	109%
NS(=O)(=O)c1ccc(CCN2C(=O)c3cc(Cl)c(Cl)cc3C2=O)cc1	98.4%	109%	108%	110%	98.6%	100%	90.2%	100%
Cc1ccc(/C=N/NC(=O)CSc2nc3ccccc3c(=O)n2Cc2ccc(S(N)(=O)=O)cc2)cc1	81.7%	103%	46.2%	94%	59.4%	97.8%	99.9%	86.3%
O=C(N/N=C/c1cc2ccccc2n2nnnc12)Nc1ccccc1	108%	114%	102%	107%	92.3%	113%	108%	104%
COC(=O)C(OC(C)=O)C(OC(C)=O)c1ccc(OC)c(OC)c1 (stereo not drawn)	75.4%	104%	106%	118%	85.4%	81.8%	108%	102%
COc1ccc(/C=C/c2nc(Nc3ccc(S(=O)(=O)Nc4cc(C)on4)cc3)c3ccccc3n2)cc1	37.4%	85.8%	39.3%	70%	32.1%	68.1%	69.6%	49%
N#CC1=C(/N=C/c2ccccc2)Oc2c(ccc3ccccc23)C1c1ccc([N+](=O)[O-])cc1 (stereo not drawn)	76.5%	103%	101%	93%	78.4%	92%	98.3%	97.6%
CCOC(=O)c1cc(C#N)n2ccc3ccccc3c12	104%	113%	99.1%	97.9%	95.7%	108%	106%	100%
CCCOC(=O)N[C@H]1CCc2c(Cl)c(OC)c(OC)c(OC)c2-c2ccc(SC)c(=O)cc21	45.9%	1.4% (active)	-26.9% (active)	20.2%	14.7%	0.896% (active)	22.6%	-6.7% (active)
COc1ccc(/C=N/NC(=O)c2cnn3c2NC(c2ccccc2)C3)cc1OC (stereo not drawn)	56%	42.3%	0.386% (active)	44.4%	29.6%	22%	67%	44.6%
Cc1ccc(C(=O)/C(=C/c2ccc([N+](=O)[O-])cc2)SCc2ccc(Cl)cc2)cc1	65.2%	88.9%	78.1%	-52.1% (active)	12.8%	-59.9% (active)	78.6%	44.8%
Cc1ccc(-c2nc3ccccn3c2/C=C2/C(=O)Nc3cc(Cl)ccc32)cc1	74.6%	70.9%	-12.7% (active)	49%	33.5%	26.5%	92.2%	31.9%
COc1cc2c(c(O)c1Cl)C(=O)c1c(O)cc(C[C@H](C)O)cc1[C@H]2[C@H]1c2cc(C[C@H](C)O)cc(O)c2C(=O)c2c1cc(OC)c(Cl)c2O	10.5%	17.2%	11.3%	17.8%	7.74% (active)	9.53% (active)	25.9%	11.2%
CCCCOc1ccc(/C=N/Nc2cc(C)nc3ccc(Br)cc23)cc1	82.5%	99%	-4.43% (active)	-70.5% (active)	-52.1% (active)	-69.6% (active)	-53.9% (active)	-4.11% (active)
COc1cccc(-c2nc3occn3c2-c2ccnc(NCCNS(=O)(=O)c3ccc(C(F)(F)F)cc3)n2)c1	41.1%	96.5%	70.4%	113%	80.9%	92.9%	133%	98.9%
O=[N+]([O-])CC(c1ccccc1)c1c[nH]c2ccccc12 (stereo not drawn)	45.1%	56.6%	-14.6% (active)	27.9%	29.9%	32.7%	77.2%	43.6%

SMILES	growth (T-47D breast)	growth (BT-549 breast)	growth (MDA-MB-435 melanoma)	growth (SW-620 colon)	growth (MCF7 breast)	growth (HCT-116 colon)	growth (HCC-2998 colon)	growth (KM12 colon)
C[C@H]1[C@H](C)CC[C@]2(C(=O)NCC#CCN3CCN(C)CC3)CC[C@]3(C)C(=CC[C@@H]4[C@@]5(C)Cc6c([nH]c7ccccc67)C(C)(C)[C@@H]5CC[C@]43C)[C@H]12	76.7%	99.6%	52.2%	57.5%	41.3%	25.8%	76.6%	75.2%
CCCCCCCC(=O)OCC/C=C/C1OC1C1OC(=O)/C=C\C=C\C(=O)N(C(C)=O)C(=O)/C=C(/C)CCC2OC2C1OC(=O)NC(C)=O (stereo not drawn)	10.8%	92.5%	79%	83.1%	20.4%	3.69% (active)	72.1%	44.1%
CCCCCN1C=C/C(=C\C(=O)n2ccc3ccccc32)c2ccccc21	70%	96.9%	96.1%	85.2%	73.5%	72.6%	107%	89.2%
COc1cc2oc(-c3cccc(C(=O)Nc4ccc(Br)cc4)c3)cc(=O)c2c(OC)c1OC	36%	45.8%	65.6%	94.6%	78.1%	45.6%	81.9%	46.6%
CN1[C@@H]2CC[C@H]1/C(=C\c1ccccc1)C(=O)/C2=C/c1ccccc1	56%	35%	25%	28.8%	20.4%	11.9%	63.3%	20.7%
O=S(=O)(NCCNc1nccc(-c2c(-c3cccc(O)c3)nc3occn23)n1)c1ccc(C(F)(F)F)cc1	79.2%	107%	45%	126%	67.2%	90.1%	132%	94.4%
NC(=O)Nc1ccc(-n2cnc3cc(-c4ccc(O)cc4)ccc32)cc1	59.7%	88.2%	96.8%	114%	93.7%	91.8%	110%	21.8%
Cc1ccc(NC(=O)Cc2ccc(/C=C/C(=O)c3ncc[nH]3)cc2)cc1	38.9%	48.9%	28.7%	11.7%	14.5%	8.97% (active)	98%	11.3%
O=C1c2ccccc2C(=O)c2c([N+](=O)[O-])ccc(Cl)c21	46.7%	88.5%	106%	28.9%	71.7%	63.6%	104%	79.1%
Cc1nc2sccn2c1-c1nc2sccn2c1/C=C1/C(=O)Nc2ccccc21	27.6%	36%	-63.8% (active)	9.78% (active)	10.6%	24.1%	66.8%	12.5%
CC(=O)CCC(=O)OCc1cc(=O)c(O)co1	111%	102%	106%	97%	99%	97.3%	87.3%	93.5%
Cn1nc(CC#N)c2c(=N)n(N)cnc21	105%	122%	107%	104%	100%	119%	120%	102%
C=C(C)[C@@H]1CC[C@]2(CN)CC[C@]3(C)[C@H](CC[C@@H]4[C@@]5(C)CCCNC(C)(C)[C@@H]5CC[C@]43C)[C@@H]12	-10.1% (active)	84.6%	-96.2% (active)	-84.5% (active)	-66.1% (active)	-95.5% (active)	-80.6% (active)	-85.4% (active)
COc1ccccc1/C(C)=N/NC(=O)CSc1nc2ccccc2c(=O)n1Cc1ccc(S(N)(=O)=O)cc1	97.6%	99.3%	103%	100%	89.2%	95.9%	95.9%	102%
COc1cc(-c2csc(NC(=O)c3cc(F)cc(C(F)(F)F)c3)n2)cc(OC)c1OC	19.3%	41.2%	-16.2% (active)	32.4%	20.9%	16.5%	72.2%	26.6%
